Test [1] deals with Serine/threonine-protein kinase PAK 6 (Homo sapiens) (UniProt Q9NQU5). Conditions: at 1 µM.
The subject of test [2] is Tyrosine-protein kinase ABL1 (Homo sapiens), P00519 [E255K]. The conditions noted are these: at 0.1 µM.
For test [3] the test system is unchanged. The conditions noted are these: at 1 µM.
Test [4] has as its system Tyrosine-protein kinase ABL1 (Homo sapiens), P00519 [H396P]. Conditions: at 0.1 µM.
Test [5] has the same test system. Conditions: at 1 µM.
Test [6] deals with Tyrosine-protein kinase ABL1 (Homo sapiens), P00519 [M351T]. The conditions noted are these: at 0.1 µM.
Test [7] has the same test system. Conditions: at 1 µM.
Test [8] deals with Tyrosine-protein kinase ABL1 (Homo sapiens), P00519 [Q252H]. The conditions noted are these: at 0.1 µM.
Test [9] has the same test system. The conditions noted are these: at 1 µM.
Test [10] relates to Tyrosine-protein kinase ABL1 (Homo sapiens), P00519 [T315I]. The conditions noted are these: at 0.1 µM.

SMILES strings stand for the structures. Where “and” joins values, the source holds several entries; their conditions need not be identical. Identical values can stand only once.

Serine/threonine-protein kinase PAK 6 (Homo sapiens), sequence (Q9NQU5 whole entry, looked up): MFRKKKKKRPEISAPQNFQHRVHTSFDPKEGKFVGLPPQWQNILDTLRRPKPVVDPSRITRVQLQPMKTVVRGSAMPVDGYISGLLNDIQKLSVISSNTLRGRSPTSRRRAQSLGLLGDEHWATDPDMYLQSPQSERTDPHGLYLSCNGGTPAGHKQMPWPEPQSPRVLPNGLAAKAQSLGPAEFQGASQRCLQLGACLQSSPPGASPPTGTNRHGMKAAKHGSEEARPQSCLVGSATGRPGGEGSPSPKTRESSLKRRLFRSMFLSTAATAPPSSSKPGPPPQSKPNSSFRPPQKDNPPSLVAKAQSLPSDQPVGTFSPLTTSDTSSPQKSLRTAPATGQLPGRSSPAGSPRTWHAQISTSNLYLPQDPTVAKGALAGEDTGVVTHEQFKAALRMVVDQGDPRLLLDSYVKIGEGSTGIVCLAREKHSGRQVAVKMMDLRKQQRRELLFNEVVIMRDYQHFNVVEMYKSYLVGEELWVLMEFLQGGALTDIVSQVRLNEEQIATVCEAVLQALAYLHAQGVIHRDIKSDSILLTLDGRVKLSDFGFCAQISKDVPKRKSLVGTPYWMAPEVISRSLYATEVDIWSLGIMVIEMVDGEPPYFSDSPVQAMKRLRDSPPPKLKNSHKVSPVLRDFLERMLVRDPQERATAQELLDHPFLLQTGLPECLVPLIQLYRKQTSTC

Turning to `CCn1c(-c2nonc2N)nc2cncc(C(=O)NCCNC)c21`, the inhibition in test [1] is -1.02%; in [2] it was 3.42%; in [3], 4.29%; in test [4] it was 3.77%; in [5], 6.65%; in test [6], -0.31%. The inhibition is 3.11% in test [7], 4.53% in test [8], 5.61% in test [9] and 3.85% in [10].

For `Cc1nnc(-c2cccc(-c3ccc(C(=O)NCC4CC4)cc3)c2)o1`, the inhibition is -1.37% in test [1]; 4.38% in [2]; 4.87% in test [3]; 4.09% in test [4]; 6.67% in test [5]; 2.13% in test [6]. Moreover, the inhibition is 5.6% in [7], 4.31% in test [8], 5.92% in test [9] and 4.43% in test [10].

With `Nc1nccc(-c2c(-c3ccc(F)cc3)ncn2C2CCNCC2)n1`, the inhibition was -8.13% and -0.6% in test [1]; -2.24% and 1.83% in [2]; -1.66% and 0.75% in test [3]; -1.77% and 0.86% in [4]; 3.78% and 0.72% in [5]; -2.76% and 1.38% in test [6]. Besides, the inhibition in test [7] was 4.44% and 1.12%; in test [8], -0.74% and -0.69%; in test [9] it was 4.57% and 2.57%; in [10] it was -3.43% and 2.15%.

As for `COc1cccc(-n2ncc3c(N/N=C/c4ccc(C(=O)NCCN(C)C)cc4)ncnc32)c1`, the inhibition was determined as 12.9% in [1]; 92.1% in test [2]; 94.7% in [3]; 93.9% in [4]; 95% in [5]; 92.3% in [6]. Also, the inhibition in test [7] was found to be 95.5%; in test [8], 94.2%; in test [9], 95.4%; in test [10], 84.6%.

On to `CN(c1ccc(NC(=O)NCCN2CCOCC2)cc1)c1ccnc(Nc2ccc(CS(C)(=O)=O)cc2)n1`, for which the inhibition in test [1] amounted to 9.1%; in test [2], 2.54%; in [3], 14.2%; in test [4], 4.8%; in test [5] it was 26.3%; in test [6] it was 3.59%. Moreover, the inhibition is 36.8% in test [7], 8.57% in test [8], 39.3% in test [9] and 6.6% in test [10].

Turning to `O=C1Nc2ccccc2/C1=C1\CCc2cc(O)ccc21`, the inhibition in test [1] is -3.1%; in test [2], 1.09%; in [3], 9.2%; in [4], 5.59%; in test [5], 15%; in test [6] it was 4.89%. Besides, the inhibition in [7] was 15.4%; in test [8], 5.53%; in test [9], 12.8%; in test [10], 4.27%.

As for `CS(=O)(=O)CCNCc1ccoc1-c1ccc2ncnc(Nc3ccc(OCc4ccccc4)cc3)c2c1`, the inhibition in [1] is -2.12%; in test [2], -3.3%; in [3], 0.24%; in test [4], 0.81%; in test [5], -0.01%; in [6], 0.87%. In addition, the inhibition in test [7] was -0.25%; in test [8], 1.54%; in test [9] it was 1.56%; in [10], 1.58%.

On to `CS(=O)(=O)Nc1ccc(-c2ccc3c(NC(=O)C4CC4)n[nH]c3c2)cc1`, for which the inhibition in test [1] is 5.45%; in test [2] it was 2.53%; in test [3], 5.92%; in test [4] it was 4.24%; in test [5], 17.5%; in test [6] it was 4.89%. Also, the inhibition in test [7] was 20.3%; in test [8], 4.73%; in test [9], 9.35%; in [10], 4.61%.

For `Nc1nonc1-c1nc2cnccc2n1C1CC1`, the inhibition was 7.32% and -5.94% in test [1]; 2.67% and 0.93% in test [2]; 3.5% and 4.4% in test [3]; 2.21% and 2.04% in test [4]; 0.55% and 1.2% in [5]; 0.52% and -0.88% in test [6]. Besides, the inhibition in test [7] is -0.96% and 2.63%; in test [8] it was 4.06% and 0.83%; in [9] it was 3.65% and 2.84%; in test [10] it was 2.85% and 1.97%.

As to `Cc1cc(O)cc(C)c1/C=C/c1cncc(C(N)=O)c1`, the inhibition in [1] was determined as 10.6%; in [2], 15.7%; in [3], 61%; in test [4], 20.4%; in test [5] it was 70.1%; in test [6], 18.5%. Also, the inhibition in test [7] amounted to 69%; in [8], 18.7%; in [9] it was 67.5%; in test [10], 2.31%.

On to `CC1=C(C(=O)Nc2ccc3[nH]ncc3c2)C(c2ccc(F)cc2)N=C(c2ccc(C(F)(F)F)nc2)N1` (stereo not given), for which the inhibition in [1] came to 1.5%; in test [2] it was 2.72%; in [3] it was 3.5%; in test [4], 2.21%; in test [5] it was 1.95%; in test [6], 1.43%. Further, the inhibition was found to be 3.71% in [7], 1.86% in test [8], 3.9% in test [9] and 1.97% in [10].

In the case of `N#Cc1cccc(Nc2ncc(-c3ccccc3)o2)c1`, the inhibition in test [1] was -3.46%; in test [2], 1.93%; in [3], 13.5%; in [4] it was 4.61%; in [5], 26.9%; in [6], 2.88%. Besides, the inhibition in [7] turned out to be 27.1%; in test [8] it was 3.25%; in [9] it was 21.2%; in test [10] it was 2.21%.

On to `NS(=O)(=O)c1ccc(N/N=C2\C(=O)Nc3cccc(CCc4ccncc4)c32)cc1`, for which the inhibition in [1] is -3.63%; in [2], -0.21%; in test [3], 3.53%; in [4], 2.64%; in [5], 7.39%; in test [6], 3.41%. The inhibition in test [7] is 8.25%; in test [8], 1.54%; in [9] it was 7.74%; in [10], 1.83%.

Take `NS(=O)(=O)c1ccc(N/N=C2\C(=O)Nc3ccc(C(=O)NCc4ccncc4)cc32)cc1`: the inhibition in test [1] was found to be 12.5%; in [2], 0.9%; in [3], 10%; in test [4], 2.55%; in test [5], 15%; in test [6], 1.51%. For the same molecule, the inhibition in test [7] was 13.2%; in [8], 1.73%; in test [9], 11.6%; in test [10], 2.6%.

For the molecule `NS(=O)(=O)c1cccc(N/C=C2\C(=O)Nc3ccccc32)c1`, the inhibition stood at 1.64% in test [1]; 5.29% in test [2]; 7.64% in test [3]; 6.01% in test [4]; 8.67% in test [5]; 3.89% in test [6]. In addition, the inhibition in test [7] is 8.75%; in test [8], 5.8%; in [9], 8.71%; in test [10], 3.14%.

Regarding `Cc1cc(O)cc(C)c1/C=C/c1cncc(C(=O)OC(C)(C)C)c1`, the inhibition in [1] is -0.98%; in test [2], 4.42%; in [3], 21.6%; in test [4] it was 7.59%; in test [5] it was 35%; in [6], 9.08%. In addition, the inhibition in test [7] came to 46%; in test [8], 11.7%; in test [9] it was 52.5%; in [10], 1.3%.

As usually defined, the inhibition is the relative decrease from the control value, in per cent.
